This note sets out measurements from PubChem BioAssay.

Assay [1] in a line: antimalarial activity against Dd2 strain (AID 2302;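 active = growth inhibition above 50% at the single 2 µM test dose, taken to imply half-maximal potency below 2 µM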;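 also: 0% = DMSO untreated growth and 100% = chloroquine plus artemisinin killed control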). The settings on record: P. falciparum Dd2 in RBCs, LDH growth readout, 72 h; at 2 µM; hits give high values.
Assay [2] can be described thus: human hepatoma cell viability loss – ATP luminescence, cytotoxicity control for P. falciparum antimalarial project, primary screen (AID 2303;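 active = inhibition above 50%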;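 also: 0% = DMSO wells and 100% = digitonin-killed cells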). The settings on record: HepG2 viability, 24-48 h, at 10 µM, hits give high values.
In assay [3] the target is L-lactate dehydrogenase (Plasmodium falciparum (isolate CDC / Honduras)) (UniProt Q27743). Put plainly: PfLDH activity inhibition – cell lysate, 3D7 strain, counter-screen for P. falciparum growth inhibition project (AID 2304).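 Also: 0% = vehicle and 100% = reference inhibitor.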 Conditions: P. falciparum 3D7 crude extract, LDH APAD/NBT absorbance; at 2 µM; hits give high values. A general note: Counterscreens check selectivity or assay interference.

Assay [4] in a line: inhibition of 3D7 malaria parasite growth – strain 3D7 (AID 2306).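 Also: 0% = DMSO wells and 100% = chloroquine plus artemisinin control wells.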 Conditions: P. falciparum 3D7 erythrocytic growth, LDH absorbance, 72 h; at 2 µM; hits give high values.
Assay [5] concerns the target Calcium-dependent protein kinase 1 (Plasmodium falciparum (isolate 3D7)) (UniProt P62344). Kind of assay: PfCDPK1 kinase inhibitors, biochemical, TCAMS library (AID 1159585; cut-off not given, nearly all actives have IC50 up to about 0.98 µM;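 also: inhibitors leave more ATP so luminescence rises with inhibition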). Conditions: recombinant PfCDPK1, Kinase-Glo ATP depletion luminescence. In general terms: In Kinase-Glo more light means more ATP remaining.
In assay [6] the target is Plasmodium falciparum protein kinase 6 (PK6, PF3D7_1337100) (UniProt Q8IDW1). Put plainly: PfPK6 kinase inhibitors, biochemical, TCAMS library (AID 1159586). Conditions: recombinant PfPK6, Kinase-Glo ATP depletion luminescence.
Assay [7] has as its target Protein kinase 7 (PK7), Plasmodium falciparum 3D7 (PF3D7_0213400) (UniProt Q7YTF7). Kind of assay: inhibition of Plasmodium PK7 catalytic activity – biochemical, TCAMS antimalarial set, Kinase-Glo luminescence (AID 1159587). The settings on record: recombinant PfPK7, Kinase-Glo ATP depletion luminescence.
Assay [8] has as its target Calcium-dependent protein kinase 4 (Plasmodium falciparum (isolate 3D7)) (UniProt Q8IBS5). Kind of assay: PfCDPK4 kinase inhibitors, biochemical, TCAMS library (AID 1159588; cut-off not given, nearly all actives have IC50 up to about 0.91 µM). The settings on record: recombinant PfCDPK4, Kinase-Glo ATP depletion luminescence.

Unmarked numbers belong to inactive results. For some of these results: Results with a measured potency or affinity are listed apart. Calls of active or inactive are those of the source. Unless noted, no rule for the calls is given here.

L-lactate dehydrogenase (Plasmodium falciparum (isolate CDC / Honduras)), sequence (Q27743 whole entry, looked up): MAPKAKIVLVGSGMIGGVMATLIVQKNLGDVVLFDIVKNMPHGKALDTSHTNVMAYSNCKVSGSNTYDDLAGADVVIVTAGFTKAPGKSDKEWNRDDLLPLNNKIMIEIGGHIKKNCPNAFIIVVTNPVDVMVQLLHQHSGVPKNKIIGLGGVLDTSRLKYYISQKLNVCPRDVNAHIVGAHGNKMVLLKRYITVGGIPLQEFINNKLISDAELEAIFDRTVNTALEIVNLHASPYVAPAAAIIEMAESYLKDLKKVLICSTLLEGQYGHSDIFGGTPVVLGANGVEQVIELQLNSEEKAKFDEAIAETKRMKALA
Plasmodium falciparum protein kinase 6 (PK6, PF3D7_1337100), sequence (Q8IDW1 1-305): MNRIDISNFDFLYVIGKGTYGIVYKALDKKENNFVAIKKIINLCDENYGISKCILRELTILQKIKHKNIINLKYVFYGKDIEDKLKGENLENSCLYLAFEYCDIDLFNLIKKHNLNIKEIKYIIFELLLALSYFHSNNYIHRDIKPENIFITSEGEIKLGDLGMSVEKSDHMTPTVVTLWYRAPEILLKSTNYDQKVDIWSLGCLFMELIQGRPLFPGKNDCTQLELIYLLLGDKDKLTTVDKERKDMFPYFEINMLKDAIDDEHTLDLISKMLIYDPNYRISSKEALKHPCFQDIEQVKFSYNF
Protein kinase 7 (PK7), Plasmodium falciparum 3D7 (PF3D7_0213400), sequence (Q7YTF7 1-343): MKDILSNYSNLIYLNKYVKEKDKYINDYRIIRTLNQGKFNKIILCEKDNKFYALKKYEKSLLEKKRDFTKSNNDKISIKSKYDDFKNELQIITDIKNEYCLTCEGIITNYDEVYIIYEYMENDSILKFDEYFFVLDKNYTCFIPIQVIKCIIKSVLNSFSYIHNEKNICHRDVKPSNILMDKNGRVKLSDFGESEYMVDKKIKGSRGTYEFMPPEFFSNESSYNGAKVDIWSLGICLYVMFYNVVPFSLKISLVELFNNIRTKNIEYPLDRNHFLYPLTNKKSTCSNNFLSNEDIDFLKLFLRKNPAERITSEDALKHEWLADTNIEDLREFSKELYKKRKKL
Calcium-dependent protein kinase 1 (Plasmodium falciparum (isolate 3D7)), sequence (P62344 whole entry, looked up): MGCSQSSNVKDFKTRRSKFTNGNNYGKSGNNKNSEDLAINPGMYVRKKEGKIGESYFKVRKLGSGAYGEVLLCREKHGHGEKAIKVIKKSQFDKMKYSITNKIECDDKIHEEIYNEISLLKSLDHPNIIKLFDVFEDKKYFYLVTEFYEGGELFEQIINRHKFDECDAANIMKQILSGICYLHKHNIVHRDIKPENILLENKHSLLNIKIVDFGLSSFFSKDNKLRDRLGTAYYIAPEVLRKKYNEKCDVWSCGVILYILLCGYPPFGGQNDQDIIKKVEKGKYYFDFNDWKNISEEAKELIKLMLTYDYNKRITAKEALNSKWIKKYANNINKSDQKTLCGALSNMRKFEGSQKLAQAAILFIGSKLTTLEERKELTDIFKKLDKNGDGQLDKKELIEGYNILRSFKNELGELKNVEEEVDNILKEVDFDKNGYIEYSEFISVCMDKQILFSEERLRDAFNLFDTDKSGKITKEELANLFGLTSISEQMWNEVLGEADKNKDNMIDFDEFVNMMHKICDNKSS
Calcium-dependent protein kinase 4 (Plasmodium falciparum (isolate 3D7)), sequence (Q8IBS5 whole entry, looked up): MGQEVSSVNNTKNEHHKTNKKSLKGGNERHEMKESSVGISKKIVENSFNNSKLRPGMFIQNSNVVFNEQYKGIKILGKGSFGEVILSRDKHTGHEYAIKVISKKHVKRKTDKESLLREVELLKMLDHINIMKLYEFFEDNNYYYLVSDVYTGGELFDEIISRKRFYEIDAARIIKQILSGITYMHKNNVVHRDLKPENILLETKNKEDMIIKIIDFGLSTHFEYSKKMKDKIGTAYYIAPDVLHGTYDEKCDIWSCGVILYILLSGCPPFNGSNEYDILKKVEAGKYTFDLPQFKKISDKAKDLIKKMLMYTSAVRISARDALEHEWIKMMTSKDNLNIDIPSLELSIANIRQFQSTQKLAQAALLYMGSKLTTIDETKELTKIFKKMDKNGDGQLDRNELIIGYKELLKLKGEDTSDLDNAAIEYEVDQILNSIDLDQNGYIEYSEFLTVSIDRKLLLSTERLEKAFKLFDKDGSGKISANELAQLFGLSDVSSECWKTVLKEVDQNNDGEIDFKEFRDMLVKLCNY

Consider `CN1CCCC1CCNc1ncc2c(-c3ccc(NC(=O)Nc4cc(C(F)(F)F)ccc4F)c(F)c3)nn(C)c2n1` (stereo not given), for which the growth inhibition was 90% (active) in assay [1] and 99% (active) in assay [4]. Further, the inhibition (usually the relative decrease from the control value, in per cent) in assay [2] was 100% (active); in assay [3], 1%. The result in assay [5], in assay [6], in assay [7] and in assay [8] was inactive.

Consider `O=C(CCc1cnc[nH]1)Nc1ccc(-c2ccc(-c3nc4ccc(F)cc4[nH]3)cc2)cc1`, for which the growth inhibition was 58% (active) in assay [1] and 99% (active) in assay [4]. Further, the results for the inhibition in assay [2] and in assay [3] were 26% and -1%, respectively. The result in assay [5], in assay [6], in assay [7] and in assay [8] was inactive.

Turning to `N#Cc1ccc2c(c1)CCN(CCC1CCC(NC(=O)c3cc4cccc([N+](=O)[O-])c4[nH]3)CC1)C2` (stereo not given), the growth inhibition in assay [1] was 28%; in assay [4], 100% (active). The inhibition in assay [2] was -4%; in assay [3] it was -5%. Moreover, the outcome in assay [5], in assay [6], in assay [7] and in assay [8] was inactive.

For the molecule `COc1ccc2ncc(C#N)c(CCN3CCC(NCc4ccc5c(c4)NC(=O)CO5)CC3)c2c1`, the growth inhibition in assay [1] is 43%; in assay [4], 99% (active). Besides, the figures for the inhibition in assay [2] and in assay [3] were 25% and -3%, respectively. Moreover, the result in assay [5], in assay [6], in assay [7] and in assay [8] was inactive.

Turning to `Cc1c(CNCCN2CCCCC2)c(C(=O)O)c(C)n1Cc1ccc(Cl)cc1`, the results for the growth inhibition in assay [1] and in assay [4] were 93% (active) and 97% (active), respectively. Further, the inhibition in assay [2] is 4%; in assay [3] it was -6%. Moreover, the result in assay [5], in assay [6], in assay [7] and in assay [8] was inactive.

Take `O=C(Nc1cccc(-c2cccc(-c3nc4ccccc4[nH]3)c2)c1)Nc1ccc2c(c1)OCO2`: the values for the growth inhibition in assay [1] and in assay [4] were 57% (active) and 101% (active), respectively. Also, the inhibition was 25% in assay [2] and -4% in assay [3]. Also, the outcome in assay [5], in assay [6], in assay [7] and in assay [8] was inactive.

Turning to `C[C@]12CC3CC(Nc4nc(N5CCOCC5)nc5ccccc45)(C1)C[C@@](C)(C3)C2`, the growth inhibition is 14% in assay [1] and 95% (active) in assay [4]. Further, the inhibition was 31% in assay [2] and -5% in assay [3]. Besides, the outcome in assay [5], in assay [6], in assay [7] and in assay [8] was inactive.

For `OC(CNC1CCCCC1)Cn1c2ccccc2c2ccccc21` (stereo not given), the growth inhibition was 92% (active) in assay [1] and 97% (active) in assay [4]. Besides, the inhibition in assay [2] was 11%; in assay [3] it was 0%. In addition, the result in assay [5], in assay [6], in assay [7] and in assay [8] was inactive.

As to `CC(C)NCc1cccc(-c2cccc(-c3nc4ccc(F)cc4[nH]3)c2)c1`, the figures for the growth inhibition in assay [1] and in assay [4] were 85% (active) and 101% (active), respectively. The inhibition in assay [2] was 20%; in assay [3] it was 2%. Moreover, the outcome in assay [5], in assay [6], in assay [7] and in assay [8] was inactive.

In the case of `NC1CCN(c2nc(NCCCc3ccc(O)cc3)nc(NCc3ccccc3-c3ccccc3)n2)CC1`, the growth inhibition in assay [1] was 45%; in assay [4], 102% (active). The inhibition in assay [2] was 11%; in assay [3], 4%. The result in assay [5], in assay [6], in assay [7] and in assay [8] was inactive.

As for `Cc1ccc(Nc2ccnc(Nc3ccc(C)c(F)c3)n2)cc1O`, the growth inhibition in assay [1] is 27%; in assay [4], 100% (active). For the same molecule, the results for the inhibition in assay [2] and in assay [3] were 4% and -4%, respectively. The result in assay [5], in assay [6], in assay [7] and in assay [8] was inactive.

Consider `CCC(C)(C)c1ccc(N2C(N)=NC(N)=NC2(C)C)cc1`, for which the growth inhibition was 4% in assay [1] and 91% (active) in assay [4]. Moreover, the inhibition in assay [2] was 40%; in assay [3], -1%. In addition, the outcome in assay [5], in assay [6], in assay [7] and in assay [8] was inactive.

As to `Cc1cc(Cl)c(S(=O)(=O)NC(C)(C)C)cc1OCC(=O)NC1CCCCC1`, the results for the growth inhibition in assay [1] and in assay [4] were 53% (active) and 93% (active), respectively. Moreover, the inhibition in assay [2] was 10%; in assay [3] it was -5%. For the same molecule, the result in assay [5], in assay [6], in assay [7] and in assay [8] was inactive.

As for `COc1ccc(-c2ccc(NC(=O)c3ccc(C#N)cc3)cc2)cc1CN1CCNCC1`, the growth inhibition was 42% in assay [1] and 96% (active) in assay [4]. Also, the inhibition in assay [2] is 23%; in assay [3] it was 0%. The outcome in assay [5], in assay [6], in assay [7] and in assay [8] was inactive.

For the molecule `NC(=S)Cc1ccc2c(c1)OCO2`, the growth inhibition was -3% in assay [1] and 96% (active) in assay [4]. The inhibition in assay [2] was 43%; in assay [3] it was -2%. The outcome in assay [5], in assay [6], in assay [7] and in assay [8] was inactive.

For the molecule `CC(C)(C)c1ccc(NC(=O)c2cccc(CN3CCCN(Cc4ccsc4)CC3)c2)cc1`, the growth inhibition was 3% in assay [1] and 96% (active) in assay [4]. Also, the inhibition is 33% in assay [2] and -4% in assay [3]. Also, the outcome in assay [5], in assay [6], in assay [7] and in assay [8] was inactive.

On to `O=C(Nc1ccc2ccccc2c1)N(CCCn1ccnc1)Cc1csc(-c2ccc(CNCc3ccccc3)cc2)n1`, for which the growth inhibition in assay [1] was 53% (active); in assay [4], 99% (active). In addition, the inhibition in assay [2] is 10%; in assay [3] it was 0%. In addition, the outcome in assay [5], in assay [6], in assay [7] and in assay [8] was inactive.

Take `Cc1cccc2[nH]c(-c3ccc(-c4ccc(CNCCc5ccncc5)cc4)cc3)nc12`: the figures for the growth inhibition in assay [1] and in assay [4] were 98% (active) and 100% (active), respectively. For the same molecule, the inhibition in assay [2] was 34%; in assay [3] it was 0%. Also, the result in assay [5], in assay [6], in assay [7] and in assay [8] was inactive.

Turning to `CCCC(C)Nc1nc(C)cc(N[C@@H](Cc2ccccc2)C(=O)Nc2ccc(OC)cc2)n1` (stereo not given in full), the growth inhibition is 72% (active) in assay [1] and 100% (active) in assay [4]. Further, the inhibition in assay [2] was 24%; in assay [3], -1%. The outcome in assay [5], in assay [6], in assay [7] and in assay [8] was inactive.

In the case of `COc1cc(OC)c2c(c1Cl)O[C@]1(C2=O)C(=O)C(Cc2ccccc2)(Cc2ccccc2)C(=O)C[C@H]1C`, the results for the growth inhibition in assay [1] and in assay [4] were 45% and 90% (active), respectively. The inhibition is -12% in assay [2] and -3% in assay [3]. The outcome in assay [5], in assay [6], in assay [7] and in assay [8] was inactive.
